Residue numbers refer to the chain shown, from its start.

This note sets out measurements from paper PMC8384837, “Expanding the binding specificity for RNA recognition by a PUF domain”.

Common to all, as to test: yeast three-hybrid, YBZ-1, SC-Leu-His + 0.5 mM 3-AT, 4 days
Settings in all cases: tags: N-Gal4 AD-HA kept; label: inside an RPR1-promoter hybrid RNA with tandem MS2 sites; ssRNA

Test [1] has as its target PUM1 PUF domain R8-SWF (Homo sapiens, UniProt Q14671 828-1176, N1122S;Y1123W;Q1126F). Put shortly:
(§1)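 A centromeric plasmid in strain YBZ-1 co-expressed Pumilio-1 PUF domain libraries, randomized at the three base-contacting residues of each repeat, with matching RNA elements; the strain carries a LexA–MS2 coat fusion and a HIS3 reporter. After four days on SC-Leu (input) or SC-Leu-His + 0.5 mM 3-AT (selection), the repeat regions were PCR-amplified and Illumina-sequenced. The interaction score is the log change in variant frequency from input to selection, using log2 and a pseudocount of 1 where absent.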

Test [2] concerns the target PUM1 PUF domain R3-RVM (Homo sapiens, UniProt Q14671 828-1176, C935R;R936V;Q939M). An outline of the steps:
as §1

Test [3] addresses PUM1 PUF domain R3-QPR (Homo sapiens, UniProt Q14671 828-1176, C935Q;R936P;Q939R). An outline of the steps: as §1
Test [4] has as its target PUM1 PUF domain R3-WWQ (Homo sapiens, UniProt Q14671 828-1176, C935W;R936W). An outline of the steps:
as §1

Test [5] addresses PUM1 PUF domain R3-RTS (Homo sapiens, UniProt Q14671 828-1176, C935R;R936T;Q939S). Put shortly:
as §1

Test [6] deals with PUM1 PUF domain R1-RRM (Homo sapiens, UniProt Q14671 828-1176, S863R;Q867M). Put shortly:
as §1

Test [7] concerns the target PUM1 PUF domain R5-NSR (Homo sapiens, UniProt Q14671 828-1176, C1007N;R1008S;Q1011R). An outline of the steps:
as §1

Test [8] has as its target PUM1 PUF domain R5-RHR (Homo sapiens, UniProt Q14671 828-1176, C1007R;R1008H;Q1011R). Put shortly:
as §1

In test [9] the target is T1, PUM1 PUF domain R6-TFM (Homo sapiens, UniProt Q14671 828-1176, N1043T;Y1044F;Q1047M).
T1 sequence: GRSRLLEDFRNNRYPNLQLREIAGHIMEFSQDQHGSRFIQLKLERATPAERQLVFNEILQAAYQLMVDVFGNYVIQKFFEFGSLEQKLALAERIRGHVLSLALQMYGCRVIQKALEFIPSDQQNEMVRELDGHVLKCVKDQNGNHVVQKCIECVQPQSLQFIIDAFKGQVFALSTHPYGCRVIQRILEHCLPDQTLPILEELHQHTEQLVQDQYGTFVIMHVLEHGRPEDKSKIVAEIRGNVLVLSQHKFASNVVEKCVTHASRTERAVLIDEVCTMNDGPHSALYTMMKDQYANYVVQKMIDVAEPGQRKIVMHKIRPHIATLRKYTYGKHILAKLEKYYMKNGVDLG
An outline of the steps: as §1

Test [10] addresses T2, PUM1 PUF domain R6-VWG (Homo sapiens, UniProt Q14671 828-1176, N1043V;Y1044W;Q1047G).
T2 sequence: T1 sequence with T216V, F217W, M220G
Put shortly:
as §1

In test [11] the target is T3, PUM1 PUF domain R6-DWI (Homo sapiens, UniProt Q14671 828-1176, N1043D;Y1044W;Q1047I).
T3 sequence: T1 sequence with T216D, F217W, M220I
An outline of the steps:
as §1

The target of test [12] is T4, PUM1 PUF domain R6-VFG (Homo sapiens, UniProt Q14671 828-1176, N1043V;Y1044F;Q1047G).
T4 sequence: T1 sequence with T216V, M220G
Put shortly: as §1

The target of test [13] is PUM1 PUF domain R4-SFP (Homo sapiens, UniProt Q14671 828-1176, N971S;H972F;Q975P). Put shortly: as §1
For test [14], the target named is PUM1 PUF domain R4-CRR (Homo sapiens, UniProt Q14671 828-1176, N971C;H972R;Q975R). An outline of the steps:
as §1

In test [15] the target is PUM1 PUF domain R4-CNG (Homo sapiens, UniProt Q14671 828-1176, N971C;H972N;Q975G). An outline of the steps: as §1
Test [16] deals with PUM1 PUF domain R7-RCN (Homo sapiens, UniProt Q14671 828-1176, S1079R;N1080C;E1083N). An outline of the steps:
as §1

In test [17] the target is PUM1 PUF domain R3-GWM (Homo sapiens, UniProt Q14671 828-1176, C935G;R936W;Q939M). An outline of the steps: as §1
Test [18] deals with PUM1 PUF domain R5-SIC (Homo sapiens, UniProt Q14671 828-1176, C1007S;R1008I;Q1011C). Put shortly: as §1
Test [19] deals with PUM1 PUF domain R5-IRP (Homo sapiens, UniProt Q14671 828-1176, C1007I;Q1011P). An outline of the steps:
as §1

Test [20] addresses PUM1 PUF domain R3-YSG (Homo sapiens, UniProt Q14671 828-1176, C935Y;R936S;Q939G). Put shortly:
as §1

Turning to “GGCUAGAACUAGUGGAUCCCCCGGCGCCCGGCGGCUCGAGCCCGGGUAAGCGUAAAUAGUCUGCAUGCCGCCGGGCGCCAUGCCUGCAGGUCGACUCUAGAAAACAUG”, the binding signal in [1] is 1.73 log2 enrichment (interaction score).

Take “GGCUAGAACUAGUGGAUCCCCCGGCGCCCGGCGGCUCGAGCCCGGGUAAGUGUAAUUAGUCUGCAUGCCGCCGGGCGCCAUGCCUGCAGGUCGACUCUAGAAAACAUG”: the binding signal is 2.43 log2 enrichment (interaction score) in test [2], 5.15 log2 enrichment (interaction score) in test [3], 2.48 log2 enrichment (interaction score) in test [4] and 3.18 log2 enrichment (interaction score) in test [5].

Regarding “GGCUAGAACUAGUGGAUCCCCCGGCGCCCGGCGGCUCGAGCCCGGGUAAGUGUAAAUUGUCUGCAUGCCGCCGGGCGCCAUGCCUGCAGGUCGACUCUAGAAAACAUG”, the binding signal in test [6] was 1.41 log2 enrichment (interaction score).

With “GGCUAGAACUAGUGGAUCCCCCGGCGCCCGGCGGCUCGAGCCCGGGUAAGUGUUAAUAGUCUGCAUGCCGCCGGGCGCCAUGCCUGCAGGUCGACUCUAGAAAACAUG”, the binding signal is 4.06 log2 enrichment (interaction score) in test [7] and 4.52 log2 enrichment (interaction score) in test [8].

Turning to “GGCUAGAACUAGUGGAUCCCCCGGCGCCCGGCGGCUCGAGCCCGGGUAAGUGAAAAUAGUCUGCAUGCCGCCGGGCGCCAUGCCUGCAGGUCGACUCUAGAAAACAUG”, the binding signal in [9] is 2.84 log2 enrichment (interaction score); in test [10] it was 6.85 log2 enrichment (interaction score); in [11], 2.33 log2 enrichment (interaction score); in test [12] it was 7.53 log2 enrichment (interaction score).

On to “GGCUAGAACUAGUGGAUCCCCCGGCGCCCGGCGGCUCGAGCCCGGGUAAGUGUCAAUAGUCUGCAUGCCGCCGGGCGCCAUGCCUGCAGGUCGACUCUAGAAAACAUG”, for which the binding signal in [7] is 4.06 log2 enrichment (interaction score).

Turning to “GGCUAGAACUAGUGGAUCCCCCGGCGCCCGGCGGCUCGAGCCCGGGUAAGUGUAAAUCGUCUGCAUGCCGCCGGGCGCCAUGCCUGCAGGUCGACUCUAGAAAACAUG”, the binding signal in test [6] was 2.95 log2 enrichment (interaction score).

Turning to “GGCUAGAACUAGUGGAUCCCCCGGCGCCCGGCGGCUCGAGCCCGGGUAAGUGUACAUAGUCUGCAUGCCGCCGGGCGCCAUGCCUGCAGGUCGACUCUAGAAAACAUG”, the binding signal in test [13] was 6.2 log2 enrichment (interaction score); in test [14], 3.13 log2 enrichment (interaction score); in [15], 2.39 log2 enrichment (interaction score).

Regarding “GGCUAGAACUAGUGGAUCCCCCGGCGCCCGGCGGCUCGAGCCCGGGUAAGUCUAAAUAGUCUGCAUGCCGCCGGGCGCCAUGCCUGCAGGUCGACUCUAGAAAACAUG”, in test [16], the binding signal was 2.67 log2 enrichment (interaction score).

Turning to “GGCUAGAACUAGUGGAUCCCCCGGCGCCCGGCGGCUCGAGCCCGGGUAAGUGUAUAUAGUCUGCAUGCCGCCGGGCGCCAUGCCUGCAGGUCGACUCUAGAAAACAUG”, the figures for the binding signal in test [13] and in test [15] were 7.15 log2 enrichment (interaction score) and 4.94 log2 enrichment (interaction score), respectively.

As to “GGCUAGAACUAGUGGAUCCCCCGGCGCCCGGCGGCUCGAGCCCGGGUAAGUGUAAAUAGUCUGCAUGCCGCCGGGCGCCAUGCCUGCAGGUCGACUCUAGAAAACAUG”, the binding signal in test [17] is 2.49 log2 enrichment (interaction score); in test [1], 2.33 log2 enrichment (interaction score); in test [18], 3.43 log2 enrichment (interaction score); in test [10], 2.67 log2 enrichment (interaction score); in test [15], 2.92 log2 enrichment (interaction score); in [19], 2.35 log2 enrichment (interaction score). Besides, the binding signal in [12] was 3.57 log2 enrichment (interaction score); in test [8], 1.95 log2 enrichment (interaction score).

As to “GGCUAGAACUAGUGGAUCCCCCGGCGCCCGGCGGCUCGAGCCCGGGUAAGUGUAAGUAGUCUGCAUGCCGCCGGGCGCCAUGCCUGCAGGUCGACUCUAGAAAACAUG”, the binding signal in test [17] was 1.14 log2 enrichment (interaction score); in test [4] it was 5.35 log2 enrichment (interaction score); in test [20], 2.43 log2 enrichment (interaction score).
